Binding signal data for 110 sequences are collected here from article PMC4242493, “Sequence specificity incompletely defines the genome-wide occupancy of Myc”.

The full ranking holds about 33,000 sequences; the median of “normalized occupancy” is about 0.075, and the highest 2% start at about 0.095. Many of the other results were omitted from the sample, so the highest values are more common in it than they were.

Sequence of MaxL homodimer (P61244 whole entry): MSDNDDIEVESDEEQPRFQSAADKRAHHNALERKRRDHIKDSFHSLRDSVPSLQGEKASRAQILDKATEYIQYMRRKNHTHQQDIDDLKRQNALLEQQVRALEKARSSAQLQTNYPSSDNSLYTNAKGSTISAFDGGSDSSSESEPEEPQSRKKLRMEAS

The assay deals with MaxL homodimer (Homo sapiens, UniProt P61244 1-160). Put plainly: universal protein-binding microarray (PBM); PBS-based mixture, 10 nM His-tagged protein dimer, 2% milk, 200 ng/uL BSA, 50 ng/uL salmon testes DNA, 0.02% TX-100; detection with Alexa 488 anti-His antibody;; high values mean tight binding. The note with it: protein: recombinant; tags: C-terminal His-tag (pET21a); chain copies: 2; dsDNA, one strand shown. In short, it runs like this:
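Arrays of the 'all 10-mer' universal design (Agilent 4 x 44 K) were exposed to 10 nM His-tagged protein dimer, stained with 10 ng/μL fluorophore-conjugated anti-His antibody and read on a GenePix 4400A to give a fluorescence intensity for each 8-mer. Binding occupancy is each intensity divided by the highest-ranked intensity.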
In the case of AATGCACA, the binding signal came out at 0.0785 normalized occupancy.

ATATGGCG: the binding signal was found to be 0.0846 normalized occupancy.

As to ACGCATAG, the binding signal is 0.0818 normalized occupancy.

Take CCCATGGC: the binding signal was determined as 0.0849 normalized occupancy.

As for GCAACACA, the binding signal turned out to be 0.0795 normalized occupancy.

As to ATGCATCC, the binding signal amounted to 0.0863 normalized occupancy.

CATGCGAA: the binding signal amounted to 0.0898 normalized occupancy.

For the sequence CCAAGCTA, the binding signal stood at 0.0731 normalized occupancy.

For the sequence ACCCCGTG, the binding signal worked out at 0.108 normalized occupancy.

ACATATGG: the binding signal was found to be 0.0977 normalized occupancy.

Take ATGTGTCC: the binding signal was determined as 0.0851 normalized occupancy.

Turning to TAGACACA, the binding signal amounted to 0.0829 normalized occupancy.

In the case of AATAAGTA, the binding signal was 0.0754 normalized occupancy.

With AACGCGTT, the binding signal amounted to 0.0813 normalized occupancy.

Take ACATAGCA: the binding signal stood at 0.0807 normalized occupancy.

In the case of AATCCACG, the binding signal came to 0.0813 normalized occupancy.

For GACGCGGC, the binding signal was 0.0758 normalized occupancy.

ATGAGGGA: the binding signal worked out at 0.0908 normalized occupancy.

Take CTATGTAC: the binding signal is 0.0847 normalized occupancy.

With CATGCGTA, the binding signal came out at 0.122 normalized occupancy.

For ACACATGG, the binding signal is 0.159 normalized occupancy.

In the case of CACCTGTC, the binding signal worked out at 0.0839 normalized occupancy.

ATCTTTAC: the binding signal was found to be 0.0755 normalized occupancy.

Turning to CATGTGGG, the binding signal turned out to be 0.144 normalized occupancy.

In the case of CAATAACA, the binding signal is 0.0785 normalized occupancy.

In the case of CAATCTCG, the binding signal is 0.0753 normalized occupancy.

Consider ATCGTGGG, for which the binding signal stood at 0.0895 normalized occupancy.

Regarding GAAATAGC, the binding signal came to 0.0789 normalized occupancy.

For the sequence TAGAGCTA, the binding signal was 0.0719 normalized occupancy.

Regarding AGAAACCC, the binding signal is 0.0744 normalized occupancy.

Consider ACGTTCCC, for which the binding signal came out at 0.0819 normalized occupancy.

On to AGGTGGAG, for which the binding signal was 0.0827 normalized occupancy.

As for ATGCGTTG, the binding signal was found to be 0.0816 normalized occupancy.

Turning to ACATCACG, the binding signal came out at 0.0884 normalized occupancy.

In the case of CACCTGGC, the binding signal stood at 0.103 normalized occupancy.

On to AAGAGGAA, for which the binding signal stood at 0.0726 normalized occupancy.

For the sequence ACGAGGTC, the binding signal was 0.0849 normalized occupancy.

In the case of ATGTGTGC, the binding signal was determined as 0.0957 normalized occupancy.

In the case of CATACGGG, the binding signal amounted to 0.0812 normalized occupancy.

With CGACGCGA, the binding signal was 0.0735 normalized occupancy.

For the sequence ATATGGTA, the binding signal is 0.0884 normalized occupancy.

Consider CATGGCAG, for which the binding signal was 0.0887 normalized occupancy.

Turning to AGTGGTCA, the binding signal turned out to be 0.0751 normalized occupancy.

As to AAGCGTGC, the binding signal came out at 0.104 normalized occupancy.

With CTCAAGTC, the binding signal is 0.0771 normalized occupancy.

As for CCATAGGA, the binding signal was 0.0736 normalized occupancy.

As for ATTAGTCA, the binding signal was 0.0775 normalized occupancy.

In the case of ATGTGGAG, the binding signal turned out to be 0.0861 normalized occupancy.

As for CCTTCAGA, the binding signal is 0.0732 normalized occupancy.

AGAGGCAC: the binding signal came out at 0.0762 normalized occupancy.

For ACGCTGAC, the binding signal came out at 0.0735 normalized occupancy.

For the sequence CATGGTAC, the binding signal is 0.0998 normalized occupancy.

Turning to GTCAAGGA, the binding signal worked out at 0.0749 normalized occupancy.

GCGTGACC: the binding signal is 0.103 normalized occupancy.

On to AATGTGAC, for which the binding signal was 0.0908 normalized occupancy.

Consider CCGTGAAG, for which the binding signal is 0.0739 normalized occupancy.

Regarding ACACGCCC, the binding signal was 0.0863 normalized occupancy.

In the case of ATCACGCA, the binding signal is 0.0877 normalized occupancy.

For the sequence ATGCCACG, the binding signal turned out to be 0.101 normalized occupancy.

Regarding ATTGTTAA, the binding signal is 0.0765 normalized occupancy.

Turning to ACGTAGCC, the binding signal is 0.0725 normalized occupancy.

For the sequence AACGCGCA, the binding signal amounted to 0.078 normalized occupancy.

CTTGTGTA: the binding signal came to 0.0811 normalized occupancy.

Turning to CAAGTCGC, the binding signal is 0.0719 normalized occupancy.

Turning to GATGAGGC, the binding signal was determined as 0.0786 normalized occupancy.

As for GAACTAAC, the binding signal was determined as 0.0734 normalized occupancy.

For CACGTTCG, the binding signal worked out at 0.0852 normalized occupancy.

ACATGACA: the binding signal was found to be 0.089 normalized occupancy.

In the case of AACATGAA, the binding signal worked out at 0.0878 normalized occupancy.

As for AGGTGCAC, the binding signal is 0.0767 normalized occupancy.

Turning to AAATGGGT, the binding signal was determined as 0.0763 normalized occupancy.

As for CCGCCCTA, the binding signal is 0.0723 normalized occupancy.

As to ATTTGAGA, the binding signal is 0.0896 normalized occupancy.

Consider CGCGCGCG, for which the binding signal is 0.0873 normalized occupancy.

In the case of AGCAGATC, the binding signal stood at 0.077 normalized occupancy.

As to CCCCACGA, the binding signal stood at 0.0848 normalized occupancy.

As for TAACTGCA, the binding signal was determined as 0.0726 normalized occupancy.

CTGCATTC: the binding signal worked out at 0.0735 normalized occupancy.

For ACATGCCA, the binding signal stood at 0.0967 normalized occupancy.

For the sequence AAACCACG, the binding signal was determined as 0.0972 normalized occupancy.

As to ATGCGTGA, the binding signal came out at 0.0965 normalized occupancy.

With CAGCATAC, the binding signal turned out to be 0.0829 normalized occupancy.

CTAATGTC: the binding signal was determined as 0.0828 normalized occupancy.

For the sequence GCAAAGGA, the binding signal was 0.0773 normalized occupancy.

With CATGCTAG, the binding signal is 0.106 normalized occupancy.

Take AGGCGTTA: the binding signal was 0.0751 normalized occupancy.

Turning to AAATAAAA, the binding signal was 0.079 normalized occupancy.

As for AATCACGC, the binding signal turned out to be 0.0974 normalized occupancy.

For CGCGTTTC, the binding signal was 0.0778 normalized occupancy.

Take CGCGTGGC: the binding signal was found to be 0.154 normalized occupancy.

In the case of ATAAATAG, the binding signal came to 0.0754 normalized occupancy.

GCACCTTA: the binding signal worked out at 0.0768 normalized occupancy.

For CAAACGTG, the binding signal is 0.103 normalized occupancy.

As for TCGTGCCA, the binding signal came out at 0.0874 normalized occupancy.

Turning to CCTTAGGC, the binding signal came out at 0.0728 normalized occupancy.

CACATATG: the binding signal is 0.095 normalized occupancy.

Regarding ACGTGAAA, the binding signal is 0.097 normalized occupancy.

Consider ACATGGGC, for which the binding signal came out at 0.0848 normalized occupancy.

For the sequence ATATGCCA, the binding signal amounted to 0.0822 normalized occupancy.

With AAGAACAT, the binding signal was found to be 0.08 normalized occupancy.

Turning to CCCTTATA, the binding signal was determined as 0.0809 normalized occupancy.

Consider GCCTACAA, for which the binding signal was found to be 0.075 normalized occupancy.

In the case of ATCCATGC, the binding signal came to 0.0942 normalized occupancy.

For the sequence ACACGTGT, the binding signal was determined as 0.545 normalized occupancy.

Regarding CTTACAAC, the binding signal is 0.0757 normalized occupancy.

For the sequence GGGTGCAA, the binding signal was determined as 0.0755 normalized occupancy.

Consider CTTCGCTA, for which the binding signal turned out to be 0.0727 normalized occupancy.

As for CCACACAA, the binding signal was found to be 0.0772 normalized occupancy.

In the case of AGCACGAA, the binding signal was 0.0827 normalized occupancy.

As to ACCGCGCG, the binding signal is 0.0856 normalized occupancy.
